HEK293 viab = counter-screen for SNCA expression inhibitors: cell viability | HEK-293-SNCA-luc viability, GF-AFC fluorescence, 24 h | Potency, µM (titrated, usually from 57.1 µM), actives largely listed as cytotoxic | actives 0.12% (n = 150,000) | AID 1671193; also: nearly all actives have a fitted effect of over 30% in size
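HEK-293-SNCA-luc cells (1500/well) plated 24 h, then exposed 24 h to a dilution series; GF-AFC added 30 min at 37C, fluorescence 405/540 nm; normalised to medium-only and DMSO wells, Hill fit.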
Luciferase inh = Photinus pyralis luciferase inhibition. P08659. purified P. pyralis luciferase, luminescence, biochemical. Potency, µM (titrated, usually from 115 µM), actives largely listed as inhibitors. actives 2.5% (n = 76,000). AID 1347043; also: nearly all actives have a fitted effect of over 65% in size
Target sequence (P08659 whole entry, looked up): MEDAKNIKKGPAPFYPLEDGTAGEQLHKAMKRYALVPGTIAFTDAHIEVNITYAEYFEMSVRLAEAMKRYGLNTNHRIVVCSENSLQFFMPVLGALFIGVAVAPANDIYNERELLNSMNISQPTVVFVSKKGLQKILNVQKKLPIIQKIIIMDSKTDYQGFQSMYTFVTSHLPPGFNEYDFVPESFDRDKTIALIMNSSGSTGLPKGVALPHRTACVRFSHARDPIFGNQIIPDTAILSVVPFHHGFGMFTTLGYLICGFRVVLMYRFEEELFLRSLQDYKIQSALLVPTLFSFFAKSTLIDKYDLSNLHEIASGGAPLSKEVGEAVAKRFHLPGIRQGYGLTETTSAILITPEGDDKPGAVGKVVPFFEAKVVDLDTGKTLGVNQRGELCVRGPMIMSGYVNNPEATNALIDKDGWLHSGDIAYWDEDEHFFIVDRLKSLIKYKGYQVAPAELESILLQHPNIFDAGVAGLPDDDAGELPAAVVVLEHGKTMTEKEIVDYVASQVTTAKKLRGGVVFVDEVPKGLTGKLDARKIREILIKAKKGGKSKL
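Luminescence read by CCD imager after adding enzyme (10nM final) to wells holding compound, titrated in qHTS. Substrates 10uM each D-luciferin and ATP; buffer 50mM Tris acetate pH 7.5, 10mM Mg acetate, Tween-20, BSA.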
HEK cytotox = kills HEK 293 cells; actives 6.6% (n = 94,000); Potency, µM (series often up to 115 µM), actives largely listed as inhibitors; HEK 293 viability, ATP luminescence (CellTiter-Glo), 48-72 h; AID 1345083; also: nearly all actives have a fitted effect of over 60% in size
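qHTS cytotoxicity; HEK 293, 250 cells/well; compound pinned; 48 or 72 hr, 37 degree Celsius, 5% CO2, 95% humidity; CellTiter-Glo, 10 min RT; luminescence (ATP).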
NPR1 antag = antagonists of human natriuretic peptide receptor Npr1. P16066. HEK293 hNpr1 GloSensor cGMP, ANP-stimulated luminescence. Potency, µM (doses to about 46.3 µM), actives largely listed as inhibitors. actives 1.6% (n = 76,000); calls by dose curve; also: nearly all actives have a fitted effect of over 60% in size
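Compound pre-incubated 30 min at room temperature on GloSensor-loaded HEK293 cells stably carrying hNpr1 and the pGS-40F cGMP biosensor. Stimulation uses hNppA at 0.1 nM final; luminescence is taken at baseline and 20 min post-agonist.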
SNCA expr inh = SNCA gene expression inhibition | actives 0.17% (n = 140,000) | HEK-293 SNCA-luciferase knock-in, luminescence, 24 h | Potency, µM (highest dose often 57.2 µM), hits mostly inhibitors; also: nearly all actives have a fitted effect of over 45% in size
3T3 cytotox = kills NIH 3T3 cells. NIH 3T3 viability, CellTiter-Glo ATP luminescence, 48-72 h. actives 4.3% (n = 94,000). Potency, µM (top dose mostly 96.7 µM), hits mostly inhibitors; also: nearly all actives have a fitted effect of over 55% in size
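Viability of NIH 3T3 cells after 48 or 72 hr compound treatment at 37 °C was assessed by CellTiter-Glo, with luminescence imaged following a 10 min room-temperature step.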
Npr1 antag conf = hNpr1 antagonism, confirmation assay | HEK293 hNpr1 cGMP GloSensor luminescence, ANP-stimulated | actives 76% (n = 1,400) | Potency, µM (top dose mostly 57.6 µM), most hits filed as inhibitors | AID 1347044 | shares compounds with NPR1 antag; calls by dose curve; also: nearly all actives have a fitted effect of over 70% in size
Npr2 selectivity = antagonizes human Npr2, subtype selectivity check; shares compounds with NPR1 antag; HEK293 hNpr2 GloSensor cGMP luminescence, CNP-stimulated; Potency, µM (doses to about 57.6 µM), most hits filed as inhibitors; actives 67% (n = 1,400); AID 1347046; calls by dose curve; also: nearly all actives have a fitted effect of over 70% in size
FLuc counter = inhibits firefly luciferase, false Npr1 antagonist flag; shares compounds with NPR1 antag; purified FLuc enzyme, luminescence, Km substrate; Potency, µM (top dose mostly 57.6 µM), hits mostly inhibitors; actives 0.7% (n = 1,400); AID 1347047
GloSensor ctrl = reduces cGMP signal in GloSensor control cells; Potency, µM (highest dose often 57.6 µM), most hits filed as inhibitors; actives 69% (n = 1,400); shares compounds with NPR1 antag; HEK293 GloSensor cGMP, SNP-stimulated, luminescence; calls by dose curve; also: nearly all actives have a fitted effect of over 70% in size
Each line names hits and unclear results; the compound was inactive in the other large screens (follow-up assays come after a bar, where shown). Rows were chosen to be rich in hits. Some 7.2% of all compounds tested hit in one or more screens of this group. Unless noted, calls follow the shape of the dose curve; as a rule, active = well fitted curve in the direction sought with a large enough effect; inconclusive = small, poorly fitted or top-dose-only effect, or another doubt; inactive = no such curve, though single readings can be large; an effect the other way counts as inactive or inconclusive.

CC1=C[C@@H](CN(C)Cc2cccnc2)[C@H](C(C)C)C[C@H]1Cc1nnc(-c2ccc([N+](=O)[O-])cc2)o1	HEK293 viab inconclusive, HEK cytotox 22.4µM, NPR1 antag 20µM, 3T3 cytotox 15.8µM | Npr1 antag conf 15.3µM | Npr2 selectivity 17.2µM | FLuc counter inactive | GloSensor ctrl 12.2µM
COCC(=O)N1CCCC(c2noc(COc3ccccc3)n2)C1 (configuration not stated)	none
O=C(c1ccnc2ccccc12)N1CCC2(CC1)Nc1ccccc1NC2=O	HEK293 viab inconclusive, HEK cytotox inconclusive, NPR1 antag inconclusive, SNCA expr inh inconclusive | Npr1 antag conf 22µM | Npr2 selectivity inconclusive | FLuc counter inactive | GloSensor ctrl 27µM
Cc1c(-c2ccccc2F)[nH]c2ccc(CNC(=O)CCn3cnnc3)cc12	Luciferase inh inconclusive, 3T3 cytotox inconclusive
O=C(Nc1cccc(F)c1)c1cnc(-c2ccc(F)cc2)nc1-c1ccncc1	HEK293 viab inconclusive, HEK cytotox 45µM, NPR1 antag inconclusive, 3T3 cytotox inconclusive | Npr1 antag conf inconclusive | Npr2 selectivity inconclusive | FLuc counter inactive | GloSensor ctrl inconclusive
COc1ccccc1OCCNC(=O)C1CCN(c2cc(C(F)(F)F)nc(C)n2)CC1	HEK cytotox inconclusive, NPR1 antag inconclusive, 3T3 cytotox inconclusive | Npr1 antag conf inactive | Npr2 selectivity inactive | FLuc counter inactive | GloSensor ctrl inactive
CCn1ccc(C(=O)N2C[C@H]3CNC(=O)[C@]34CCCC[C@@H]24)n1	SNCA expr inh inconclusive (no result: Luciferase inh, NPR1 antag)
Cc1occc1C(=O)N1CCC2(CCCN(Cc3cccnc3)C2=O)C1 (configuration not stated)	none
O=c1n(-c2ccncc2)nc2n1CCN(Cc1ccc(C(F)(F)F)cc1)C2	HEK cytotox 13µM, NPR1 antag 16µM, 3T3 cytotox inconclusive | Npr1 antag conf 15µM | Npr2 selectivity 17µM | FLuc counter inactive | GloSensor ctrl 12µM
CCCC1=Nc2cc(C(=O)NCCc3ccc(OC)c(OC)c3)ccc2Sc2ccccc21	HEK cytotox inconclusive, NPR1 antag inconclusive, 3T3 cytotox inconclusive | Npr1 antag conf inconclusive | Npr2 selectivity inconclusive | FLuc counter inactive | GloSensor ctrl inconclusive
COc1ccc(-c2noc(CC3CCN(C(=O)c4ccccc4C)CC3)n2)cc1	HEK293 viab inconclusive, HEK cytotox inconclusive, NPR1 antag 10µM, 3T3 cytotox inconclusive | Npr1 antag conf 15.3µM | Npr2 selectivity 17.2µM | FLuc counter inactive | GloSensor ctrl 12.2µM
O=C(NCc1ccc2c(c1)OCO2)c1nc(-c2cccc(C(F)(F)F)c2)c2ccccn12	HEK cytotox inconclusive, NPR1 antag inconclusive, SNCA expr inh inconclusive | Npr1 antag conf inactive | Npr2 selectivity inactive | FLuc counter inactive | GloSensor ctrl inactive
CCOc1ccccc1C(=O)N1CCC(Cc2nc(-c3ccc(OC)cc3)no2)CC1	HEK cytotox inconclusive, NPR1 antag 11.2µM, SNCA expr inh inconclusive, 3T3 cytotox inconclusive | Npr1 antag conf 24.3µM | Npr2 selectivity 21.7µM | FLuc counter inactive | GloSensor ctrl 24.3µM
Cc1ccc(CCN2CCCC3(Cc4ccccc4CN([S+](C)(=O)[O-])C3)C2)cc1 (configuration not stated)	HEK cytotox inconclusive (no result: Luciferase inh, NPR1 antag)
COc1cccc(C(=O)NC2CCN(c3cc(C(F)(F)F)nc(C)n3)CC2)c1OC	HEK cytotox inconclusive, NPR1 antag inconclusive, 3T3 cytotox inconclusive
Cc1cc(C(=O)N2CCCC(Cc3noc(-c4cnccn4)n3)C2)n[nH]1 (configuration not stated)	none
